The source of these data is PubChem BioAssay.

Activity calls are given as the source filed them.

Assay [1] in a line: binders of probe aFSTL3 on microarray, primary screen, stem cell growth factor project, biochemical, small-molecule microarray, fluorescence 635/667 (AID 1064).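 Note: measures binding of the biotinylated anti-FSTL3 antibody to printed compounds.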 The conditions noted are these: higher = more signal.
The nature of assay [2]: binders from COS7 lysate, DM2A8 probe, primary screen, torsin A project, cell lysate, small-molecule microarray, fluorescence 635/667 (AID 1065). Particulars: higher = more signal, COS7 lysate expressing mutant human TOR1A.
Assay [3] can be described thus: binders of probe aFGF2 on microarray, primary screen, stem cell growth factor project, biochemical, small-molecule microarray, fluorescence 635/667 (AID 1067).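 Note: measures binding of biotinylated aFGF2 protein to printed compounds on slides; z-score merges feature fluorescence and signal-to-noise across triplicate slides.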 Particulars: higher = more signal.
Assay [4] in a line: binders of probe aFGF10 on microarray, primary screen, stem cell growth factor project, biochemical, small-molecule microarray, fluorescence 635/667 (AID 1071).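 Note: score merges 667 nm spot intensity and signal to noise from triplicate slides.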 Particulars: higher = more signal.
Assay [5] addresses Neurogenic locus notch homolog protein 2 (Homo sapiens) (UniProt Q04721). As to the kind of experiment: Notch2 binders on small-molecule microarrays, primary screen, biochemical, small-molecule microarray, 635 nm fluorescence, stem cell growth factors (AID 1073). Particulars: Notch2 binding, higher = more signal.
Assay [6] deals with Pro-neuregulin-1, membrane-bound isoform (Homo sapiens) (UniProt Q02297). As to the kind of experiment: NRG1 binders on small-molecule microarrays, primary screen, psychiatric disease protein project, biochemical, small-molecule microarray, fluorescence 635/667 (AID 1075).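 Note: score combines 667 nm spot fluorescence with signal to noise.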 The conditions noted are these: NRG1 binding, 635 nm fluorescence, higher = more signal.
Assay [7] concerns Neuregulin-1 EGF-like domain. As to the kind of experiment: binders of neuregulin-1 EGF-like domain, primary screen, biochemical, small-molecule microarray, 635 nm fluorescence (AID 1081).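 Note: binding of the protein to compounds printed on small-molecule microarray slides.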 The conditions noted are these: small-molecule microarray binding, higher = more signal.
The nature of assay [8]: FRG1 promoter luciferase signal modulators, primary screen, FRG1 inhibition for FSHD, cell-based, C2C12 myotubes, firefly/Renilla luciferase, luminescence (AID 1084). Particulars: higher = more signal, called active from +8 up or from −8 down.
A short description of assay [9]: binders of probe aFST on microarray, primary screen, stem cell growth factor project, biochemical, small-molecule microarray, fluorescence 635/667 (AID 1086).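 Note: score merges 667 nm fluorescence with signal-to-noise of each printed compound spot.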 The conditions noted are these: higher = more signal.
A short description of assay [10]: binders of probe aHhip on microarray, primary screen, stem cell growth factor project, biochemical, small-molecule microarray, fluorescence 635/667 (AID 1087).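 Note: score merges spot fluorescence at 667nm with spot signal to noise ratio.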 Particulars: higher = more signal.

Sequence of Neurogenic locus notch homolog protein 2 (Homo sapiens) (Q04721 whole entry, looked up, canonical isoform): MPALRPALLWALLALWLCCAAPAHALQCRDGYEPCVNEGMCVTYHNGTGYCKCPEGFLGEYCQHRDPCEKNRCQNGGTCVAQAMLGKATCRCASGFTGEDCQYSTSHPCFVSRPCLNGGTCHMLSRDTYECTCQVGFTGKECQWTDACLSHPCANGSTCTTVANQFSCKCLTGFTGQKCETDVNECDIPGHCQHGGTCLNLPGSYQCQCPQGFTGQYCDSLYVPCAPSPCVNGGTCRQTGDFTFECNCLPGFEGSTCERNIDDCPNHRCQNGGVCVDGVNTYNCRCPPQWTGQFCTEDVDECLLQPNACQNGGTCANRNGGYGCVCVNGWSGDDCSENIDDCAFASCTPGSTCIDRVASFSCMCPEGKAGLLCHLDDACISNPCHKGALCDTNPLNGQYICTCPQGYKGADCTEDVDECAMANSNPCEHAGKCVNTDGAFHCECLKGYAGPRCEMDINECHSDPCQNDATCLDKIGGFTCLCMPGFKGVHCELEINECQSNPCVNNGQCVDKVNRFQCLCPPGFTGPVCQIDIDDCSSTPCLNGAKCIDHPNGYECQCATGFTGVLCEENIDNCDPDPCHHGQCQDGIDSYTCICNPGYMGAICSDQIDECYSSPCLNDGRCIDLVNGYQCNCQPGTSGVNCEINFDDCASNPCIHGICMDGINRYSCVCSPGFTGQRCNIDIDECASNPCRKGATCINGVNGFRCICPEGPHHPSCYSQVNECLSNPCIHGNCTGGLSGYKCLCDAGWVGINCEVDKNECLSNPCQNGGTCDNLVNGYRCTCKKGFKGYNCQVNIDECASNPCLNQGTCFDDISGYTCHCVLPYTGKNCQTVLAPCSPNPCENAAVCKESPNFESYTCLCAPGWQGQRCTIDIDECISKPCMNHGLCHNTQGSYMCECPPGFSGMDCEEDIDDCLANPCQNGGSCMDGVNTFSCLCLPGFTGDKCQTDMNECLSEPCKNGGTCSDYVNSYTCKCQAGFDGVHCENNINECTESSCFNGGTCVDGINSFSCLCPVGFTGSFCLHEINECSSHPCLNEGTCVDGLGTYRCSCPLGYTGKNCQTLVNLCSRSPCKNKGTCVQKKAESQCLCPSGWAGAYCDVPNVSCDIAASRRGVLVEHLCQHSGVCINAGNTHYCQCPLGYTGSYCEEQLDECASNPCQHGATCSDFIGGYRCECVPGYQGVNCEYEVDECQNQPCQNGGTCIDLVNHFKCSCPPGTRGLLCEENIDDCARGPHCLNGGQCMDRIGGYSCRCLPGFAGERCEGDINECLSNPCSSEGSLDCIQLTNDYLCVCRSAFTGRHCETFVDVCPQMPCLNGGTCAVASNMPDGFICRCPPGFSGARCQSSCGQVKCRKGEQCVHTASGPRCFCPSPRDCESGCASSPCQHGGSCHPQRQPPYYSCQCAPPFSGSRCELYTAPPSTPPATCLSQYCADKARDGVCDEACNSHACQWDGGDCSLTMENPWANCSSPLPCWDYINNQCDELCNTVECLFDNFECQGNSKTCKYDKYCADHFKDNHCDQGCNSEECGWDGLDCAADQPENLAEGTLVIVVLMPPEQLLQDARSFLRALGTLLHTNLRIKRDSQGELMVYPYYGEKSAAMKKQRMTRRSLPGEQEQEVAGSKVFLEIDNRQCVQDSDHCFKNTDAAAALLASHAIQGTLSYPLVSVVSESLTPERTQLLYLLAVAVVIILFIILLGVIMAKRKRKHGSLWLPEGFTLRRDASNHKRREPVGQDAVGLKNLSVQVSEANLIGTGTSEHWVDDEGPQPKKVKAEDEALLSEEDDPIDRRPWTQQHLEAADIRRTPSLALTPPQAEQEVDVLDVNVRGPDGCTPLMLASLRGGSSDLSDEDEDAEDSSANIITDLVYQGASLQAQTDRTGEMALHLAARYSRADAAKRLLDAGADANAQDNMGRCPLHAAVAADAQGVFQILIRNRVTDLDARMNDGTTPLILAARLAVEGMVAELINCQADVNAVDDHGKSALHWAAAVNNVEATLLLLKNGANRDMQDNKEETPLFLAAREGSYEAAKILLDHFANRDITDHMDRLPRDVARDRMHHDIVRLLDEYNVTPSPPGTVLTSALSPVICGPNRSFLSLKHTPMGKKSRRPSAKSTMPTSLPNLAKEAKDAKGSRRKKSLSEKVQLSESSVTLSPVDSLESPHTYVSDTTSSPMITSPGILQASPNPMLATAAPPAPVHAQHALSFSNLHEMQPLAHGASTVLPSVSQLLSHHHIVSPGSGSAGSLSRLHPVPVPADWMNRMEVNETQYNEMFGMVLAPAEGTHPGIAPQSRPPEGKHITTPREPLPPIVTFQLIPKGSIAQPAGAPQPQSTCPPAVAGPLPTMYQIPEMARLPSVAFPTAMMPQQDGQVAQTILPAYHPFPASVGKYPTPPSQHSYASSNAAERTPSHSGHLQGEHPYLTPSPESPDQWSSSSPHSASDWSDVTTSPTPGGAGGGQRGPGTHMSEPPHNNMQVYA
Sequence of Pro-neuregulin-1, membrane-bound isoform (Homo sapiens) (Q02297 whole entry, looked up, the tested form may be a part, canonical isoform): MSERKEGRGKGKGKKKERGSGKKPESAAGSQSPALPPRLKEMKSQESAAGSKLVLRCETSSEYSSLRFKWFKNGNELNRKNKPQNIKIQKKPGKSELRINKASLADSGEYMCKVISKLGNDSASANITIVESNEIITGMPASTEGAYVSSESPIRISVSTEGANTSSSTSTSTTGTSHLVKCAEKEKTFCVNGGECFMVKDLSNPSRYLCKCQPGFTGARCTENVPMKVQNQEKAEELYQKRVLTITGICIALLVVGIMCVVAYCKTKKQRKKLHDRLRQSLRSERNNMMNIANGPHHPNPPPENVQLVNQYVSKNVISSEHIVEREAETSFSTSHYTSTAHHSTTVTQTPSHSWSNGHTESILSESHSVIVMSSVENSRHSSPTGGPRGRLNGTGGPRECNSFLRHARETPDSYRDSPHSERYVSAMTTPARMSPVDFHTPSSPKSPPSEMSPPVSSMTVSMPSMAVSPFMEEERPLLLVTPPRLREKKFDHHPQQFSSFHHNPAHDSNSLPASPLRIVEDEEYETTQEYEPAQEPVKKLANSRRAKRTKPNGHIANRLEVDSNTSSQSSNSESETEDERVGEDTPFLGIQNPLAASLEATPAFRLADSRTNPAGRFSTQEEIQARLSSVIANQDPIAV

For the molecule `CCOC(=O)C1=CC[C@@H](c2ccc(OC)cc2)N(S(=O)(=O)c2ccc(C)cc2)[C@H]1CC`, the composite z-score is -0.295 in [1]; 0.495 in assay [2]; -0.067 in assay [3]; 0.398 in assay [4]; 1.66 in assay [5]; 1.13 in [6]. Besides, the composite z-score was 1.11 in assay [7], 1.14 in assay [9] and -0.0645 in assay [10]. Further, in assay [8], the z-score is -3.47 (inactive).

For `Cc1ccc(S[C@]2(C(=O)NCCCN(C)C)CC(=O)N(Cc3ccccc3C(F)(F)F)[C@@H]2c2ccc(CO)cc2I)cc1`, the composite z-score is -0.73 in assay [1]; -0.0283 in [2]; -0.21 in assay [3]; -0.211 in assay [4]; -0.733 in [5]; 1.51 in [6]. In addition, the composite z-score in assay [7] was 1.13; in [9], 0.216; in assay [10] it was -0.54. The z-score in [8] was 0.241 (inactive).

For the molecule `COc1ccc(C(=O)Nc2cccc(CN3C(=O)[C@]4(O[C@H](CC(=O)N5Cc6ccccc6C[C@H]5CO)[C@@H]([Si](C)(C)c5ccc(OC)cc5)[C@@H]4C)c4ccccc43)c2)cc1`, the composite z-score in [1] was -0.24; in [2] it was 0.822; in assay [3], -0.159; in assay [4] it was 0.426; in assay [5], 0.424; in assay [6] it was 0.466. Further, the composite z-score in assay [7] was 0.762; in assay [9], 0.208; in assay [10], -0.211. In addition, the z-score in assay [8] was -1.66 (inactive).

Take `CC(C)C(=C=CC[C@H](O)c1ccccc1OCCO)C[C@H](O)c1cc(Cl)cc(Cl)c1O`: the composite z-score in assay [1] was -0.435; in [2], 0.807; in assay [3] it was -0.0266; in [4] it was 0.742; in assay [5] it was 0.648; in assay [6], 1.6. Also, the composite z-score in assay [7] was found to be 0.889; in assay [9] it was 0.454; in [10], 0.0505. Besides, the z-score in assay [8] is -0.926 (inactive).

In the case of `O=C1C2C=CC(C(O)c3cccs3)N(Nc3ccc([N+](=O)[O-])cc3)C2C(=O)N1c1ccccc1` (stereo not given), the composite z-score in [1] was 0.102; in [2], -0.0628; in assay [3], 0.0543; in assay [4], 0.362; in assay [5] it was 1.19; in assay [6], 1.67. The composite z-score in assay [7] came to 1.23; in assay [9], 0.611; in assay [10] it was 0.154. Also, the z-score in assay [8] is 1.05 (inactive).

In the case of `O=C1C2C=CC(C(O)c3ccc([N+](=O)[O-])cc3)N(Nc3ccccc3F)C2C(=O)N1c1ccccc1` (stereo not given), the composite z-score in [1] is 0.484; in [2], 0.173; in assay [3] it was -0.0172; in [4], 0.438; in [5], 1.12; in [6], 1.6. The composite z-score in assay [7] was 1.29; in assay [9], 0.883; in [10], -0.163. The z-score in [8] was -0.101 (inactive).

As for `CCCc1cc2c(n1CCc1ccc(Cl)cc1)C(C)C1CN(C(=O)c3ccccc3)C(C)(C(=O)OC)C21` (stereo not given), the composite z-score in assay [1] came to 1.44; in assay [2], 0.721; in assay [3] it was 0.384; in assay [4] it was 0.204; in [5], 1.73; in [6], 1.78. For the same molecule, the results for the composite z-score in [7], in assay [9] and in [10] were 0.937, 1.1 and 2.27, respectively. Further, the z-score in assay [8] is 1.91 (inactive).

Regarding `COCCn1c(C(=O)N(C)C)cc2c1C[C@H]1CN(C(=O)c3ccccc3)[C@@](Cc3ccc(OC)cc3)(C(=O)OC)[C@@H]21`, the composite z-score is 0.609 in assay [1]; -0.478 in assay [2]; -0.19 in assay [3]; 0.34 in [4]; 1.64 in [5]; 1.54 in [6]. The composite z-score in assay [7] turned out to be 1.27; in assay [9], 1.32; in assay [10], 0.0053. Moreover, in assay [8], the z-score was 1.54 (inactive).

Turning to `CCOC(=O)C[C@H]1[C@H](OC(=O)c2ccccc2-c2ccccc2)[C@@H](NC(=O)C2CCCCC2)c2cc(OCCCO)ccc2N1C(=O)c1ccc2ccccc2n1`, the composite z-score is -0.484 in [1]; 0.0817 in [2]; -0.0594 in [3]; 0.53 in assay [4]; 0.813 in assay [5]; 0.388 in [6]. Besides, the composite z-score in assay [7] is 0.825; in assay [9] it was 0.512; in [10], -0.0296. Moreover, the z-score in assay [8] is 0.396 (inactive).

Take `NCCCCCCNC(=O)[C@@H]1C[C@@H]2C(=O)N3CCC[C@H]3C(=O)N2[C@@H]1c1cccc(OCCO)c1`: the composite z-score in assay [1] was 1.14; in assay [2], 0.957; in [3], -0.0347; in assay [4] it was 0.361; in assay [5], 0.0828; in assay [6], 1.58. Moreover, the composite z-score was 1.36 in assay [7], 0.492 in assay [9] and 0.249 in [10]. For the same molecule, in assay [8], the z-score is 1.52 (inactive).

For the molecule `CCCCC(O)C1C=CC2C(=O)N(c3ccccc3)C(=O)C2N1Nc1ccc([N+](=O)[O-])cc1` (stereo not given), the composite z-score in [1] was 0.108; in [2] it was 0.0331; in assay [3], -0.0004; in assay [4], 0.531; in assay [5], 1.06; in assay [6] it was 1.58. Further, the composite z-score in assay [7] was 1.35; in assay [9] it was 1.27; in assay [10], -0.154. Also, the z-score in assay [8] is 0.456 (inactive).

With `Cc1ccc(S[C@]2(C(=O)NCc3ccccc3)CC(=O)N(Cc3ccccc3C(F)(F)F)[C@@H]2c2ccc(CO)cc2)cc1`, the composite z-score in [1] was 0.563; in assay [2] it was -0.355; in [3], -0.105; in assay [4], -0.659; in assay [5] it was -1.44; in assay [6] it was 0.642. Moreover, the composite z-score in assay [7] is -1.08; in [9] it was -0.633; in [10], -0.204. Moreover, in assay [8], the z-score was -1.92 (inactive).

Turning to `C=CCOC(=O)[C@@H]1[C@H]2C(=O)O[C@H](c3ccccc3)[C@H](c3ccccc3)N2[C@H](c2ccc(OCCOC(=O)[C@H]3C[C@H]4C(=O)NCC(=O)N4[C@H]3c3cccc(OCCO)c3)cc2)[C@@]12C(=O)Nc1ccc(I)cc12`, the composite z-score was -0.0708 in assay [1]; 0.727 in assay [2]; -0.0383 in assay [3]; -0.0265 in assay [4]; 0.593 in assay [5]; 1.16 in [6]. For the same molecule, the composite z-score in assay [7] was 1.23; in [9], 0.275; in assay [10] it was -0.0296. Also, the z-score in assay [8] was 0.779 (inactive).

As for `[N-]=[N+]=NCc1ccccc1[C@@H]1OC(c2ccc(OCCCO)cc2)=N[C@]1(Cc1ccccc1N=[N+]=[N-])C(=O)NCC(O)CO` (stereo not given in full), the composite z-score in [1] was -0.166; in assay [2] it was 0.57; in [3], 0.145; in assay [4], 0.61; in assay [5], 1.53; in assay [6] it was 1.99. Also, the results for the composite z-score in assay [7], in assay [9] and in assay [10] were 0.981, 1.84 and 0.272, respectively. The z-score in assay [8] was 0.0407 (inactive).

Regarding `CC(C)NC(=O)[C@@H]1c2ccccc2C(=O)N(Cc2ccccc2C(F)(F)F)[C@H]1c1ccc(CO)cc1`, the composite z-score in assay [1] was -0.804; in assay [2], 0.313; in [3] it was 0.0553; in assay [4], -0.0635; in [5] it was -0.409; in [6], -0.774. Further, the composite z-score in assay [7] is 0.837; in [9], 0.618; in assay [10] it was -0.668. In [8], the z-score is -1.26 (inactive).
